Compounds with a hit are over-represented: about 4% of the library has one in this group of screens.
KKLEB cytotox – counter-screen for CF NF-kB inhibitors: cytotoxicity | KKLEB CF airway cells viability, ATPlite luminescence, overnight; hits give low values; cells stimulated with P. aeruginosa culture filtrate | 0.36% of 360,000 active | AID 602141 | activity change (cytotoxicity), % at 5 µM;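 active means corrected activity change at or below -50% at 5 µM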
TROY NFkB inh – blocks TROY-dependent signaling in reporter cells; Q293 LMP1-TROYcd NF-kB luciferase reporter, 4 h; inhibition, % at 10 µM; 0.98% of 360,000 active; AID 1347056;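 active means compounds whose plate-normalised and pattern-corrected inhibition of the luciferase reporter signal at the single screening dose is 50% or more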
CF NFkB block – cystic fibrosis NF-kB activation inhibition; KKLEB NF-kB-GFP reporter, PAF-induced, GFP fluorescence overnight; inhibition, % at 5 µM; 0.86% of 360,000 active; AID 588850;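 active means at least 50% inhibition at 5 µM, scaled per plate between neutral and stimulator controls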;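 further: PAF is a Pseudomonas aeruginosa culture filtrate used as stimulus; plate controls were PAF-stimulated DMSO wells for no effect and unstimulated DMSO wells for full effect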
Peg3 prom inh-1 – Peg3 promoter activity inhibition | HeLa PEG-Prom luciferase reporter, luminescence, overnight | inhibition, % at 20 µM | 1.7% of 360,000 active;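 active means inhibition of at least 50% at 20 µM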
TWEAK Fn14 block – blocks TWEAK-Fn14 interaction in a reporter cell assay | TWEAK-stimulated Fn14 reporter cells, luciferase luminescence, 8 h | inhibition, % at 10 µM | 2% of 360,000 active | AID 1159606; in the data active means inhibition above about 50%
HIF-2a block – HIF-2a inhibition; inhibition, % at 18.8 µM; 786-0 RCC cells HIF-2a reporter, luciferase luminescence, overnight; 0.72% of 360,000 active; AID 624352;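 active means inhibition of the luminescence signal of 40% or more relative to plate controls, in a single-dose primary screen at 18.75 µM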
Peg3 prom inh-2 – confirmation of Peg3 promoter inhibitors. HeLa PEG-Prom luciferase reporter, luminescence, overnight. 84% of 1,300 active. inhibition, % at 20 µM. shares compounds with Peg3 prom inh-1;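 active means at 20 µM dose, 40% or more inhibition averaged across four replicates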
Numbers without * were called inactive; . = not tested or not shown; ! = not confirmed by another sample.

SMILES | KKLEB cytotox | TROY NFkB inh | CF NFkB block | Peg3 prom inh-1 | TWEAK Fn14 block | HIF-2a block | Peg3 prom inh-2
Cc1ccc(-n2nc3c(N4CCC(C(=O)NCCc5cccs5)CC4)nnc(C)c3c2C)cc1 | -14 | 2 | 33 | 60* | -4 | 8 | 37
CS(=O)(=O)N(Cc1ccccc1)c1ccc(C(=O)N2CCc3ccccc3C2)cc1 | -1 | -3 | -8 | 24 | 0 | 12 | .
COC(=O)c1ccc2nc(NC(=O)C(C)C)sc2c1 | -6 | -70 | -1 | -240 | 11 | -148 | .
CCCCCCN1C=C/C(=C\C=C(C#N)C#N)c2ccccc21 | -27 | 8 | 20 | 56* | -16 | 34 | 45*
COc1ccc(CNCCC(c2ccccc2)c2ccc(OC(C)C)cc2)cc1OC (stereo not drawn) | 21 | 3 | -13 | 101* | 7 | 20 | 97*
Cc1ccc(-c2nnc(-c3ccc(NC(=O)Cc4cccs4)cc3)o2)cc1 | -77* | -28 | 71* | 55* | -38 | -20 | 17
Cc1ccc2sc(N(CCCN(C)C)C(=O)c3ccc(S(=O)(=O)N(C)Cc4ccccc4)cc3)nc2c1C | -33 | 18 | 29 | 66* | -11 | 1 | 96*
CC(=O)c1c(C)n(C)c2ccc(OC(=O)c3ccco3)cc12 | -2 | -18 | 12 | 4 | -15 | 8 | .
NC(N)=N/N=C/c1ccc(OCc2ccccc2)c(OCc2ccccc2)c1 | -53* | 16 | 45 | 103* | -12 | 28 | 99*
CCCCCCCn1c(=N)n(CC(=O)c2ccco2)c2ccccc21 | 1 | 20 | -4 | 87* | -9 | 30 | 64*
O=C(Nc1cc(C(F)(F)F)ccc1N1CCCC1)C1CC(=O)N(Cc2ccccc2)C1 (stereo not drawn) | 14 | -4 | -42 | 4 | 4 | 8 | .
CN(C)CCNc1ccc(CO)c2oc3ccc(O)cc3c(=O)c12 | 4 | -26 | -88 | 97* | -53 | 41* | 90*
COc1ccc(N(CC(=O)NCCSc2ccccn2)S(C)(=O)=O)cc1 | 5 | 5 | 0 | -7 | -1 | 4 | .
O=C(N/N=C/c1cc([N+](=O)[O-])ccc1O)c1ccc(COc2ccc3c(c2)CCC3)o1 | -21 | -25 | 45 | 52* | -11 | -24 | 45*
Cc1cc(C(=O)CSc2nnc3ccccn23)c(C)n1-c1ccccc1 | 3 | 79* | -18 | 101* | 101* | 84* | 81*
CC(C)c1ccccc1NC(=O)CNCCc1ccc(C(F)(F)F)cc1 | -6 | 11 | 18 | 19 | -7 | 13 | .
CCn1nc(C)c(CN2CCC(C(=O)Nc3cccc(-c4cccc(F)c4)c3)CC2)c1C | -9 | 13 | 24 | 35 | 17 | 9 | .
COc1ccc(CC(N)c2csc(Nc3cccc(OC)n3)n2)cc1 (stereo not drawn) | 3 | 0 | -9 | 70* | -10 | 23 | 96*
C#CCOCCOCCOCCNc1nc(N2CCN(C(=O)[C@H](C(C)C)n3cc(CCO)nn3)CC2)nc(N2CCN(C(=O)[C@H]([C@@H](C)CC)n3cc(CCC(=O)O)nn3)CC2)n1 | 5 | 5 | -1 | 0 | -3 | 12 | .
O=C1[C@@H]2Cc3c([nH]c4ccccc34)C(c3ccccc3)N2C(=O)CN1C1CCN(Cc2ccccc2)CC1 (stereo partly drawn) | -14 | -3 | 8 | 42 | 5 | 31 | .
COc1ccc(NC(=O)c2cc3ccccc3oc2=O)cc1 | -20 | 74* | -26 | 55* | 100* | -2 | 34
O=C1CC(c2ccccc2)=NO1 | 21 | -10 | -28 | 6 | 4 | -12 | .
N/C(Cc1cccc2ccccc12)=N\OC(=O)c1ccccc1F | -8 | -39 | -12 | -40 | -33 | -80 | .
CCc1cc2c(=O)c(-c3ccc4c(c3)OCO4)coc2c(CN(C)C)c1O | -10 | 36 | -3 | 13 | -12 | -2 | .
Cc1ccc(-c2nc(CS(=O)(=O)CC(=O)NCCCN(Cc3ccccc3)C(C)C)c(C)o2)cc1 | 7 | 16 | 2 | 4 | 0 | 2 | .
SMILES | KKLEB cytotox | TROY NFkB inh | CF NFkB block | Peg3 prom inh-1 | TWEAK Fn14 block | HIF-2a block | Peg3 prom inh-2
COc1cccc(-c2cc(NC=O)c3ncc(-c4cccc(C(=O)N(C)C)c4)n3c2)c1 | -12 | -6 | 16 | 32 | 37 | -8 | .
COc1ccc(NC(=O)CCc2nc3ccccc3s2)c(OC)c1 | 0 | -1 | -6 | -20 | -24 | -26 | .
CC(=O)c1cc(O)c2ccccc2c1O | 1 | 1 | 2 | -69 | -3 | -152 | .
Cc1ccc2sc(N(CCCN(C)C)C(=O)c3ccc(S(=O)(=O)N4CCc5ccccc5C4)cc3)nc2c1C | -47 | -80 | -15 | 59* | -73 | 27 | 57*
Nc1nonc1-n1nnc(C(=O)N/N=C/c2cc(Br)ccc2O)c1CNc1ccccc1 | -32 | 3 | 26 | 56* | 2 | 3 | 72*
CCN(CC(=O)Nc1cccc(OC)c1)C(=O)c1cnc(Cl)c(Cl)c1 | -1 | 9 | 2 | 7 | 1 | 2 | .
O=C(Cn1nnc(-c2ccc(F)cc2)n1)N1CCCCC1 | 2 | 2 | 24 | -17 | 2 | -15 | .
COc1cc(-c2cc(C(=O)Nc3cc(S(=O)(=O)N4CCOCC4)ccc3C)c3ccccc3n2)cc(OC)c1OC | -7 | -1 | 15 | 53* | 6 | 13 | 53*
CCOC(=O)c1c(S(=O)(=O)Nc2ccc(C)c(F)c2)c(C)n(C)c1C | 9 | 9 | -18 | 1 | -5 | 1 | .
O=[N+]([O-])c1cc(Cl)ccc1NCCc1ccccn1 | -4 | -52 | 16 | -139 | 1 | -129 | .
Cc1ccc(CN2CCC(N3CC(C)OC(C)C3)CC2)cc1 (stereo not drawn) | 3 | 14 | -9 | 2 | 2 | 13 | .
CCSc1cc(N2CCCC2)nc(-c2cccc(C)c2)n1 | 11 | -2 | -8 | -1 | 15 | -5 | .
Cc1cc(NC(c2ccc(Cl)cc2)c2ccc3cccnc3c2O)no1 (stereo not drawn) | 0 | 15 | -12 | 53* | -31 | 14 | 63*
CC(C)CN(C(=O)COC(=O)/C=C/c1ccc(Cl)c(Cl)c1)c1c(N)n(Cc2ccccc2)c(=O)[nH]c1=O | -26 | -14 | 27 | 89* | 19 | 17 | 44*
N=c1n(CCN2CCCCC2)c2ccccc2n1CC(O)c1ccc(Cl)c(Cl)c1 (stereo not drawn) | -14 | -8 | 22 | 117* | -33 | -6 | 100*
COc1ccc(NC(=S)NC(NC(=O)c2cccc(Cl)c2)C(Cl)(Cl)Cl)c([N+](=O)[O-])c1 (stereo not drawn) | 6 | 7 | 24 | 34 | 40 | -40 | .
COc1cc(N=Nc2c(O)c3ccccc3[nH]c2=O)c(OC)cc1N=Nc1ccccc1 | 11 | 36 | 47 | 59* | 1 | 7 | 83*
